# In paper PMC7862700, “An all-to-all approach to the identification of sequence-specific readers for epigenetic DNA modifications on cytosine”:
# How the values were obtained:
# Assay in all cases: DAPPL (digital affinity profiling via proximity ligation, sequencing); 10 mM Tris-HCl pH 7.5, 50 mM NaCl, 1 mM DTT, 4% glycerol, room temperature, 30 min; GST-TFs on glutathione beads, 16-mer random dsDNA library, 0.1% formaldehyde crosslink after washing; high values mean tight binding
# Conditions in all cases: protein: recombinant; tags: N-terminal GST; dsDNA, one strand shown
# [1] = biological target: T1, FLI1 (Homo sapiens, UniProt Q01543 1-452)
# T1 sequence: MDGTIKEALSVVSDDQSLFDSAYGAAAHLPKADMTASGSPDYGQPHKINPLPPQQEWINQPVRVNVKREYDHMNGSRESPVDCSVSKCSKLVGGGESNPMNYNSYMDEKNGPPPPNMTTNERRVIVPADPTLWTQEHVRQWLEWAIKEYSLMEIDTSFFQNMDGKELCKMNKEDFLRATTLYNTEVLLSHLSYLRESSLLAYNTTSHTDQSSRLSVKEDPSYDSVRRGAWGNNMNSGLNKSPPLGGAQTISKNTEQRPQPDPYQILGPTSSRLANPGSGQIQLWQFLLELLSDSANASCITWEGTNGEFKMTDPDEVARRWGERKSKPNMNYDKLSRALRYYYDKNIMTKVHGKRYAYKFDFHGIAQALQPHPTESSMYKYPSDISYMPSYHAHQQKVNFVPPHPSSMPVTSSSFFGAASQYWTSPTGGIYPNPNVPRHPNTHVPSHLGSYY
# Outline: (§1)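 The binding signal reported is, for every hexamer, its read frequency for a factor over its read frequency for the tag-only sample. Reads came from pools of yeast-expressed, GST-fused human transcription factors on glutathione beads, barcoded with DNA and mixed with that sample, which were incubated with 200 nmole of a random double-stranded 16-mer DNA library in Tris/NaCl/DTT/glycerol buffer at room temperature for 30 min. After washing, the pools were crosslinked with 0.1% formaldehyde, proximity-ligated with BsaI/T4 ligase for 1 h at 37 °C, PCR-amplified and sequenced on an Illumina NextSeq500.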
# [2] = biological target: T2, ELK1 (Homo sapiens, UniProt P19419 1-428)
# T2 sequence: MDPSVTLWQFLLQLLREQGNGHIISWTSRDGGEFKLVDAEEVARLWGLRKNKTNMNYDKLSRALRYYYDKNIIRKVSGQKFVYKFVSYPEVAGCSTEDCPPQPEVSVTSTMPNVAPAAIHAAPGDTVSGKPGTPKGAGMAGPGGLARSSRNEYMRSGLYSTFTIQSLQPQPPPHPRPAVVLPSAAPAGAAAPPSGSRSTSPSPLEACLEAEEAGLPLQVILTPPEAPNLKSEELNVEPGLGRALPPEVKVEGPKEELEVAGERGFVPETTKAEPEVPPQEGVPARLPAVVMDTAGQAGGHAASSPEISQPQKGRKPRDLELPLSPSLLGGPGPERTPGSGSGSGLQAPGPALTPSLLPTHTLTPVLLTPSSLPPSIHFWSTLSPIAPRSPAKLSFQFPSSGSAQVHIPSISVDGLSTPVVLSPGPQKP
# Outline: as §1
# [3] = biological target: T3, GABPA (Homo sapiens, UniProt Q06546 1-454)
# T3 sequence: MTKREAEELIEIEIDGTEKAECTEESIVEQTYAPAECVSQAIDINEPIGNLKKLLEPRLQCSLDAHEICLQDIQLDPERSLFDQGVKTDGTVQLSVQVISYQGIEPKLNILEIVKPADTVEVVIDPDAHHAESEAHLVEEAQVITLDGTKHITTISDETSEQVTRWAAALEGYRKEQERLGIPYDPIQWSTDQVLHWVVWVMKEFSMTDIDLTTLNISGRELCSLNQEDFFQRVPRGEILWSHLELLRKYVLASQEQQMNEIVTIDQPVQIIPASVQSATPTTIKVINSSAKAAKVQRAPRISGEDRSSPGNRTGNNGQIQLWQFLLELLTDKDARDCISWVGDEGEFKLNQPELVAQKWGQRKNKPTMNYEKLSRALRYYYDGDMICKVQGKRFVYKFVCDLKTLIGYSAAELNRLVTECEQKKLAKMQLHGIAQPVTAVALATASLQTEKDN
# Outline: as §1
# [4] = biological target: T4, ERG (Homo sapiens, UniProt P11308 1-479)
# T4 sequence: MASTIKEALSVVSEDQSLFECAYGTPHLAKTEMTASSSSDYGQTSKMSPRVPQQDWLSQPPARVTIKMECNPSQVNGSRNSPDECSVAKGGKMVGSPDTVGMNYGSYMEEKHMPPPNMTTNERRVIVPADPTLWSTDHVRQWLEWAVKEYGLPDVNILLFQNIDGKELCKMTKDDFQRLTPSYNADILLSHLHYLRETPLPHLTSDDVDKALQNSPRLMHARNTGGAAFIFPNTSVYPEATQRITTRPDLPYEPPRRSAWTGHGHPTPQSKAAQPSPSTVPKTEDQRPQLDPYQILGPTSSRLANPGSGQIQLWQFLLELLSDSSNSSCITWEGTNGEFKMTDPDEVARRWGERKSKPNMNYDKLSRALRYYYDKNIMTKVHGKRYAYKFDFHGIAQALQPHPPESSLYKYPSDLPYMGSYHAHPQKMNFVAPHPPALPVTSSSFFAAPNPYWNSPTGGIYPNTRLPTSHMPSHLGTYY
# Outline: as §1
# [5] = biological target: ELF1 (Homo sapiens, UniProt P32519 1-619)
# ELF1, sequence (P32519 whole entry): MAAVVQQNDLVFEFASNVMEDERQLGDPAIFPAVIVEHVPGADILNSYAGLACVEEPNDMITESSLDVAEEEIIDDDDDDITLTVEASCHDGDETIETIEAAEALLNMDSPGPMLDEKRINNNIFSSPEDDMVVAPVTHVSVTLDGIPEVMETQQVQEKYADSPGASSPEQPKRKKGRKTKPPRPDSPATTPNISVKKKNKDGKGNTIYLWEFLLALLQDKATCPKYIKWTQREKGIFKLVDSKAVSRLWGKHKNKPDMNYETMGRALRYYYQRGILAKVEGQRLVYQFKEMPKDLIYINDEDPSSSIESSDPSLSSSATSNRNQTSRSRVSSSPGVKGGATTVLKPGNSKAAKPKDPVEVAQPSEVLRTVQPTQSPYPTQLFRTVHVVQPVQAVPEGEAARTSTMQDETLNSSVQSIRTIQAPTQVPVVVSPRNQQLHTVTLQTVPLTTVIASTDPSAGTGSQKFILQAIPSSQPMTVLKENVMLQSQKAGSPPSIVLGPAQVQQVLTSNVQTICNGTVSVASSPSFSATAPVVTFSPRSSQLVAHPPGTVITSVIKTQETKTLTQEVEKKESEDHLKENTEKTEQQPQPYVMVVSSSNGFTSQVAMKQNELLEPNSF
# Outline: as §1
# [6] = biological target: T5, EHF (Homo sapiens, UniProt Q9NZC4 1-300)
# T5 sequence: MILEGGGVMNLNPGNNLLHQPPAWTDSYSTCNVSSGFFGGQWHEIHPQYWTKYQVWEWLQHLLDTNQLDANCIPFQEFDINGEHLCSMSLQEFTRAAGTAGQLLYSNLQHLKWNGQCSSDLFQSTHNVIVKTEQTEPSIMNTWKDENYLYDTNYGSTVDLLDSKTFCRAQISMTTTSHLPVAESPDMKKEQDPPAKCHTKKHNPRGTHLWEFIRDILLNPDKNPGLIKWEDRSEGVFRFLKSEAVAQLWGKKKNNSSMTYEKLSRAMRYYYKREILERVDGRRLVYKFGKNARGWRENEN
# Outline: as §1
# [7] = biological target: SPI1 (Homo sapiens, UniProt P17947 1-270)
# Outline: as §1
# [8] = biological target: SPIB (Homo sapiens, UniProt Q01892 1-262)
# SPIB, sequence (Q01892 whole entry): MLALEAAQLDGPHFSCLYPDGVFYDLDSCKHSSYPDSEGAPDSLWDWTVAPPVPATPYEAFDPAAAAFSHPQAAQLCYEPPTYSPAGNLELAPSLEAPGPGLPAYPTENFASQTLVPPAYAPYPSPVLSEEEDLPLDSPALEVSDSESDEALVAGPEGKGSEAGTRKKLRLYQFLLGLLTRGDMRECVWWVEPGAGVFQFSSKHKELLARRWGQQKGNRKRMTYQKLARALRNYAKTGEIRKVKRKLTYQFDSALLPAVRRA
# Outline: as §1
# [9] = biological target: T6, ELK3 (Homo sapiens, UniProt P41970 1-407)
# T6 sequence: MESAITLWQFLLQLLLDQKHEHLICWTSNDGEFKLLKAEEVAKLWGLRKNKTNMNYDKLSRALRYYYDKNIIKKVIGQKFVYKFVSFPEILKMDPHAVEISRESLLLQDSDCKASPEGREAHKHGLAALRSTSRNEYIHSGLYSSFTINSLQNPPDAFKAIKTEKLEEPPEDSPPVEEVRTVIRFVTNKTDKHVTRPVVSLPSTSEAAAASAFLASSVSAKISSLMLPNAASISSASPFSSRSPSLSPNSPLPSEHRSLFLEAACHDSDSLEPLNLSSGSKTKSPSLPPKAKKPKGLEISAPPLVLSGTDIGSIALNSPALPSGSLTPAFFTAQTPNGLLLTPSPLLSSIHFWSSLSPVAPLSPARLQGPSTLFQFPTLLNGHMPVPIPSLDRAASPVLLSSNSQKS
# Outline: as §1
sequence,measurement,setting,value
TTTTTT,binding signal,[1],"1.12 fold enrichment (6-mer frequency, TF over GST control)"
same,binding signal,[2],"1.05 fold enrichment (6-mer frequency, TF over GST control)"
same,binding signal,[3],"1.25 fold enrichment (6-mer frequency, TF over GST control)"
same,binding signal,[4],"1.12 fold enrichment (6-mer frequency, TF over GST control)"
same,binding signal,[5],"1.25 fold enrichment (6-mer frequency, TF over GST control)"
same,binding signal,[6],"1.2 fold enrichment (6-mer frequency, TF over GST control)"
same,binding signal,[7],"1.36 fold enrichment (6-mer frequency, TF over GST control)"
same,binding signal,[8],"1.22 fold enrichment (6-mer frequency, TF over GST control)"
same,binding signal,[9],"1.34 fold enrichment (6-mer frequency, TF over GST control)"
